High-throughput results: PubChem BioAssay, National Center for Advancing Translational Sciences (NCATS)
Hits are enriched below; roughly 9.4% of the tested compounds scored in any of these assays.
HPGD inh: inhibitors of human 15-hydroxyprostaglandin dehydrogenase (HPGD). purified HPGD, NADH fluorescence kinetic, PGE2 substrate. Potency, µM, for inactives: top-dose activity change, negative = inhibition, most hits filed as inhibitors. hit rate 4.3% among 150,000; active = well fitted inhibition curve with a large enough effect, not every such curve was filed as active; inconclusive = small, poorly fitted or top-dose-only effect, or another doubt; inactive = no such curve, though single readings can be large or run the other way; note: potency is the fitted concentration of half-maximal effect; % is set by controls: 0 for no effect and ±100 for the full control effect
Target sequence (P15428 whole entry, looked up): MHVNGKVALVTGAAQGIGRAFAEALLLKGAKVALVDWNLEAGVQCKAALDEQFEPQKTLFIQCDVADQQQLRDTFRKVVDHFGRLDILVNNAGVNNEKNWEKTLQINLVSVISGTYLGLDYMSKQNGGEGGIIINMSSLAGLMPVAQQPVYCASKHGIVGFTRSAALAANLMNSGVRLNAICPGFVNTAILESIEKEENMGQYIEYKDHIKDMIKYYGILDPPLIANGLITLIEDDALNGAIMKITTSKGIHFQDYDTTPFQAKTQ
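NADH formation kinetics: reaction with 30 uM PGE2 and 1 mM NAD+ (final), 20 nM enzyme, Tris-HCl pH 8 with Tween 20, after 15 min compound preincubation at room temperature. Fluorescence change, last versus first of five reads.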
IMPase Li cell: IMPase inhibition in cells with lithium potentiation; Potency, µM (top dose mostly 59.4 µM), for inactives: at the top dose activity, negative = IMPase inhibition, most hits filed as inhibitors; CHO-M1 cells, IP1 TR-FRET (IP-One), carbachol + lithium; hit rate 0.35% among 210,000; AID 1457;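 note: IP1 builds up when IMPase is blocked and the TR-FRET signal falls; potency is the fitted concentration of half-maximal effect; plate controls were basal vehicle for no effect and high inhibitor control for full effect; nearly all actives have a fitted effect of over 50% in size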
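Lithium-sensitised IP1 accumulation assay; M1-expressing CHO cells treated 30 min at 37C with compound. Competitive antibody detection by time-resolved FRET followed a 10 min room-temperature lysis step.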
IMPase inh: cell-permeable inhibitors of inositol monophosphatase (IMPase); P97697; CHO-M1 cells, IP1 accumulation, HTRF TR-FRET ratio; inhibition (IP1 accumulation), % at 46.1 µM; 120,000 tested, under 10 active; AID 901; active = well fitted curve in the direction sought with a large enough effect in the signal ratio, not every such curve was filed as active; inconclusive = small, poorly fitted or top-dose-only effect, or a change in a side signal; inactive = no such curve, though single readings can be large or run the other way; the % refers to the signal ratio;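 note: cells stimulated with carbachol in lithium chloride buffer; plate controls were DMSO basal wells for no effect and reference inhibitor wells for full effect; higher means more IMPase inhibition seen as more IP1 and lower FRET ratio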
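Carbachol-driven Gq signalling in CHO-M1 cells (2000/well) generates IP1. Compounds that block IMPase raise IP1 and so reduce the FRET signal from Eu-anti-IP1 and d2-IP1 after a 10 min room-temperature lysis.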
HTT ATP protect: protects HTT-Q103 PC12 cells, measured by ATP; hit rate 0.14% among 230,000; PC12 HTT-Q103 induced, cytoprotection, ATP luminescence, 40 h; AID 1471; Potency, µM (doses to about 56.4 µM), for the others: cytoprotection (ATP increase), most hits filed as activators; note: potency is the fitted concentration of half-maximal effect; % of control where 0% means no effect; nearly all actives have a fitted effect of over 45% in size
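Compounds were screened for protection of PC12 cells against cell death after tebufenozide induction (100 nM final) of mutant Huntingtin exon 1 (Q103) fused to GFP.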
HttQ103 aggreg: reduces HttQ103-GFP aggregates in PC12 cells. PC12 HttQ103-GFP aggregates, Acumen cytometry, 40 h. Potency, µM (highest dose often 46.1 µM), for inactives: top-dose activity change, negative = inhibition, actives largely listed as inhibitors. hit rate 1.1% among 220,000. AID 1688; note: potency is the fitted concentration of half-maximal effect; % is set by controls: 0 for no effect and ±100 for the full control effect; nearly all actives have a fitted effect of over 60% in size
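Quantitative HTS on tebufenozide-induced (100 nM) PC12 cells stably expressing polyQ103 Huntingtin exon 1–GFP. Reduction of bright GFP aggregates, detected by laser scanning cytometry after lysis, identified actives across the titration.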
ALDH1A1 inh: blocks purified human ALDH1A1 activity | P00352 | Purified ALDH1A1, NADH fluorescence, propionaldehyde substrate | Potency, µM (top dose mostly 75.3 µM), for the others: top-dose activity, negative = inhibition, hits mostly inhibitors | hit rate 7.3% among 220,000 | AID 1030; active = well fitted inhibition curve with a large enough effect, not every such curve was filed as active; inconclusive = small, poorly fitted or top-dose-only effect, or another doubt; inactive = no such curve, though single readings can be large or run the other way;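 note: potency is the fitted concentration of half-maximal effect; plate controls were no enzyme wells and a reference inhibitor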
Target sequence (P00352 whole entry, looked up): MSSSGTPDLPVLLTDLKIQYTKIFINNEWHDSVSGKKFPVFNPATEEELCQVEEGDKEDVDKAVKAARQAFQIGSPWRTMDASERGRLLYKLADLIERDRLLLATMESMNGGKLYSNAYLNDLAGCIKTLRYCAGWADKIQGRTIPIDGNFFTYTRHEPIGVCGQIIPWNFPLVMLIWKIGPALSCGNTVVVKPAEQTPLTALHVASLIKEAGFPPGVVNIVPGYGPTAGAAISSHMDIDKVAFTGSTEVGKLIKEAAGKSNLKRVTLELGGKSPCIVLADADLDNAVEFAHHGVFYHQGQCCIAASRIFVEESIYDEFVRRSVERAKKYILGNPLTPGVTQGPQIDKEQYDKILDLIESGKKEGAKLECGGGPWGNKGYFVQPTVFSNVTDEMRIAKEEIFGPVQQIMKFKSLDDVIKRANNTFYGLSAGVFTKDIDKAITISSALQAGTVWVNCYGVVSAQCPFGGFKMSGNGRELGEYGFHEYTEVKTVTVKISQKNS
An asterisk follows results filed as active; u = inconclusive; x = no result given; ! = a repeat was not active; [ ] = another dose, or the depositor's remark. Unless noted, calls come from the whole dose curve; as a rule, active = well fitted curve in the direction sought with a large enough effect; inconclusive = small, poorly fitted or top-dose-only effect, or another doubt; inactive = no such curve, though single readings can be large; an effect the other way counts as inactive or inconclusive.

SMILES	HPGD inh	IMPase Li cell	IMPase inh	HTT ATP protect	HttQ103 aggreg	ALDH1A1 inh
Cc1ccc(NC2=C(CC(=O)O)C(c3ccccc3)N(c3ccc(C)cc3)C2=O)cc1 (configuration not stated)	-15%	6%	4	-11%[10 µM]	-5%	u
Cc1sc2nc(CSc3nc4ccccc4s3)[nH]c(=O)c2c1C	x	1%	x	7%	15%	7.9µM*
CCc1ccccc1N(C1=NCCCS1)S(=O)(=O)c1ccc(C(C)(C)C)cc1	-17%	-2%	x	19%[10 µM]	2%	0.79µM*
O=C(c1cc2c(s1)CCCC2)N1CCN(Cc2ccc3c(c2)OCO3)CC1	-27%	13%[38.3 µM]	7	-7%	-31%	14µM*
O=c1[nH]c2ccc(NC(=S)NCCc3ccccc3)cc2[nH]1	x	x	x	14%[10 µM]	-26%[9.22 µM]	x
CSc1nnc(-c2ccco2)c(-c2ccco2)n1	8.9µM*	18%[38.3 µM]	-9	36%	u	3.5µM*
O=C(O[C@H]1CN2CCC1CC2)N1CCc2ccccc2[C@@H]1c1ccccc1	x	x	x	1%	-5%	x
N#C/C(=N\O)c1nc(-c2ccccc2)cs1	-26%	-7%[38.3 µM]	-9	-7%	8.9µM*!	0%
C#CCN1C(=O)C(O)(CC(=O)c2cccc(OC)c2)c2ccccc21 (configuration not stated)	-10%	13%[38.3 µM]	6	38%[10 µM]	0%	1.6µM*
CNC(=O)c1nnsc1S(=O)c1ccc(Cl)cc1 (configuration not stated)	x	24%	x	-142%	14µM*	22µM*
COc1ccccc1N1CCN(C(=O)CN(c2ccccc2OC)S(=O)(=O)c2ccccc2)CC1	-7%	32%[38.3 µM]	10	-8%	5µM*	2%
Cc1cc(NS(=O)(=O)c2ccc(NC(=S)NC(=O)c3ccccc3)cc2)no1	-11%	-5%	14	18%[10 µM]	17%	u
O=C1OC(OC(=O)c2cccnc2Nc2cccc(C(F)(F)F)c2)c2ccccc21 (configuration not stated)	x	x	x	-7%	20%	x
O=C(CSc1nnc(-c2ccncc2)n1-c1ccc(F)cc1)NC(=O)NCc1ccco1	-17%	17%	0	17%[10 µM]	3%	25µM*
NC(=S)NNC(=O)Nc1ccc(Cl)c(Cl)c1	-20%	0%	x	3%[10 µM]	9%	28µM*
CCn1c2ccccc2c2cc(CN3CCN(Cc4ccccc4Cl)CC3)ccc21	x	x	0	x	x	x
CC1(C)Cc2c(c(=S)nc(-c3ccccc3)n2CCO)CO1	35µM*	12%[38.3 µM]	11	20µM*	-26%	25µM*
COC(=O)CCC(=O)OC1(C)C(=O)C=C2C=C(C3CC3)N(c3ccc(OC)cc3)C=C2C1=O (configuration not stated)	-6%	4%	x	24%[10 µM]	x	-3%[13.5 µM]
COC(=O)N=Nc1c(O)n(Cc2ccccc2)c2ccccc12	x	x	x	-20%[10 µM]	-2%[9.22 µM]	x
N#CC1=C2SCN(c3ccccc3)CN2C(=O)CC1c1ccccc1Cl (configuration not stated)	7.9µM*	8%[38.3 µM]	2	-13%	0%	3.2µM*
O=C(CC(c1ccccc1)c1cc(Br)ccc1O)N1CCCCC1 (configuration not stated)	x	x	x	1%[10 µM]	8%[9.22 µM]	x
CCOc1ccc(NC(=O)CSc2nc3[nH]ncc3c(=O)n2-c2ccccc2OC)cc1	-9%	-5%	x	x	u	8.9µM*
CC(=O)N1CCC2(CC1)CN(c1ccccc1)C2	-7%	27%	x	15%	x	16µM*
Cc1ccc(C2CC(=O)N3CN(Cc4ccco4)CSC3=C2C#N)cc1 (configuration not stated)	16µM*	3%[38.3 µM]	4	6%	9%	11µM*
CCOc1ccc(S(=O)(=O)N(CC(=O)NCCc2ccc(OC)cc2)c2ccccc2)cc1	x	x	10	x	x	x
SMILES	HPGD inh	IMPase Li cell	IMPase inh	HTT ATP protect	HttQ103 aggreg	ALDH1A1 inh
Cc1c(I)c(=O)n(-c2ccccc2)n1C	-5%	-8%	x	-1%	7%	1%
CSc1sc(C(=O)NCC2CC2)c2c1S(=O)(=O)N(C)c1ccccc1-2	x	x	x	-5%[10 µM]	1%[9.22 µM]	x
O=C(Nc1ccc(F)cc1)NC1CCN(Cc2nnnn2Cc2ccco2)CC1	2%	-4%	6	6%[10 µM]	-8%	18µM*
O=C(O)[C@@H](Cc1c[nH]c2ccccc12)C(=O)NO	-12%	-13%	x	-14%[10 µM]	x	-4%[13.5 µM]
CCCCOc1cccc(NC(=O)CSc2nnc(C)s2)c1	x	x	-6	x	x	x
Cc1ccc(S(=O)(=O)NCCCCCC(=O)NC(C)(C)CO)cc1	-9%	-7%[38.3 µM]	-11	-14%	-7%	7.9µM*
COc1ccc(Cn2c(S(=O)(=O)CC(N)=O)nc3ccccc32)cc1[N+](=O)[O-]	x	0%	x	7%[10 µM]	-6%[9.22 µM]	7.1µM*
Cc1ccc(-c2cc3c(nn2)-c2ccccc2C3=O)cc1	x	x	x	-62%[10 µM]	1%[9.22 µM]	x
O[C@@H](c1cc([C@@]23C[C@H]4CC[C@@H]2C[C@H](C4)C3)nc2c(Cl)cc(Cl)cc12)[C@@H]1CCCCN1	x	x	x	2%[10 µM]	x	x
Cc1onc(-c2ccccc2Cl)c1C(=O)Nc1sc2c(c1C#N)CCC2	u	9%	2	14%[10 µM]	11µM*	u
COc1cc2c(cc1OC)CN(Cc1ccc(C)s1)CC2	-10%	-19%[38.3 µM]	2	4%	-2%[9.22 µM]	28µM*
COc1cc(/C=N/Nc2nc(N3CCCC3)nc(N3CCCC3)n2)ccc1O	u	31%[38.3 µM]	13	-30%	17%	5%
COc1ccc2c(c1)NC1(O)c3ccccc3C(=O)C21O (configuration not stated)	-3%	-3%[38.3 µM]	-12	0%[10 µM]	-4%	4%
C=CCN1C(=O)/C(=C/c2ccc(N(C)C)cc2)S/C1=N\c1nnc(CC)s1	-10%	32%[38.3 µM]	-3	13%	-1%	u
O=C(NCCc1ccccc1)c1ccc(-c2ccccc2C(F)(F)F)o1	u	11%	x	x	1%	25µM*
O=c1[nH]ncc(N2CCCCCC2)c1Cl	x	24%	x	9%[10 µM]	9%[9.22 µM]	10µM*
Cc1ccc(CCNC(=O)C2CCC(CNc3c(N4CCCC4)c(=O)c3=O)CC2)cc1 (configuration not stated)	25µM*	-1%[38.3 µM]	10	-7%	-2%	-8%
COc1ccc(NC(=O)CSc2nnc(CNc3ccc(F)cc3)o2)c(OC)c1	-15%	29%[38.3 µM]	5	10%	-16%	-12%
CCOC(=O)C1=C(CBr)NC(=O)NC1C (configuration not stated)	x	-1%	x	8%	13%	14µM*
O=C(O)c1ccccc1NCn1c(=S)sc2ccccc21	u	2%	x	2%[10 µM]	x	u
CCCCCCS(=O)[C@H]1CS(=O)(=O)C[C@@H]1S(=O)CCCCCC (some centres not stated)	13µM*	7%[38.3 µM]	-9	-1%[0.074 µM]	24%	u
O=C(CSc1ccc2nnc(-c3cccs3)n2n1)N1CCCC1	x	12%	x	-19%	-8%	u
CN(Cc1ccccc1)C(=O)C1CCC(CNS(=O)(=O)c2cccc3cccnc23)CC1 (configuration not stated)	x	x	x	25%[10 µM]	13%[9.22 µM]	x
COc1c(Cl)ccc(Cl)c1C(=O)O	-23%	3%	x	x	x	u
COC1=C(Nc2ccc(O)cc2)C(=O)c2ccccc2C1=O	28µM*	40%	x	7%[10 µM]	15%	18µM*
Nn1cnnc1N/N=C\c1ccc(-c2ccccc2[N+](=O)[O-])o1	-22%	13%	6	-17%[10 µM]	-18%	25µM*
